The campaign covered roughly 5,500 compounds. About 2,000 (36%) were called active. Roughly 18% stayed inconclusive and do not appear here. Cut-off read from the data, not from the text of the source: active = normalized growth mostly below about 0.91 (no sharp cut-off); inconclusive = no clear call, values can overlap the other calls; inactive = mostly above about 0.92. The list shows a part of the results.
Test: chemical genetic growth profiling, strain panel (AID 1159580);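 note: tested at 20 µM; growth read once vehicle control cultures reached saturation at 30 °C; 1 = growth at the plate median or of vehicle wells; lower values mean less growth of the strain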
Settings: S. cerevisiae deletion strains, growth OD

Measured: normalized growth

NC(=O)COc1c(F)cc(SCCNS(=O)(=O)c2ccccc2)cc1F
inactive: locus YAL040C, strain CLN3, hits give low values 1.03 | locus YCL061C, strain MRC1 (second series), hits give low values 1 | locus YDR363W, strain ESC2, hits give low values 0.968 | locus YER002W, strain NOP16, hits give low values 0.97 | locus YNL175C, strain NOP13, hits give low values 0.977 | locus YNL197C, strain WHI3, hits give low values 0.975 | locus YNL224C, strain SQS1, hits give low values 0.983 | locus YOR083W, strain WHI5 (second series), hits give low values 0.998 | locus YPL241C, strain CIN2, hits give low values 0.996

COc1cc2c3cc1Oc1c(OC)c(OC)cc4c1[C@@H](Cc1cccc(c1)Oc1ccc(c(O)c1)C[C@@H]3N(C)CC2)N(C)CC4
inactive: locus YHR030C, strain SLT2, hits give low values 1.02 | locus YHR079C, strain IRE1, hits give low values 1.01 | locus YJL095W, strain BCK1, hits give low values 0.994 | locus YJR066W, strain TOR1, hits give low values 0.984 | locus YLR113W, strain HOG1, hits give low values 0.968 | locus YNL183C, strain NPR1, hits give low values 0.983 | locus YOR231W, strain MKK1, hits give low values 1.03 | locus YPL256C, strain CLN2, hits give low values 1.07

— PubChem BioAssay AID1159580 (chemical genetic matrix, 2015)
